Measured values as given in PubChem BioAssay.
Calls of active or inactive are those of the source. Unless noted, how the calls were made is not given here.

How the values were obtained:
[1] = anti-His antibody binders, primary screen, artefact control for SMM control protein annotation, biochemical, small-molecule microarray, 635 nm fluorescence (AID 1128); details: anti-His Alexa647 antibody binding, higher = more signal;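 further: score merges feature fluorescence with signal-to-noise for each printed compound spot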
[2] = test system: Human papillomavirus type 1a E7 protein (residues 1-88); test: HPV1a E7 small-molecule binders, primary screen, biochemical, small-molecule microarray, residues 1-88, 635 nm (AID 1129); details: small-molecule microarray binding, fluorescence 635 nm; higher = more signal
[3] = biological target: Focal adhesion kinase 1 (Homo sapiens) (UniProt Q05397); test: small-molecule microarray binders of FAK, primary screen, biochemical, 635/667 nm fluorescence, BSA, DTT (AID 1130); details: PTK2 binding, 635 nm fluorescence, higher = more signal;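 further: composite of spot emission at 667 nm and signal to noise over triplicate slides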
Focal adhesion kinase 1 (Homo sapiens), sequence (Q05397 whole entry, looked up): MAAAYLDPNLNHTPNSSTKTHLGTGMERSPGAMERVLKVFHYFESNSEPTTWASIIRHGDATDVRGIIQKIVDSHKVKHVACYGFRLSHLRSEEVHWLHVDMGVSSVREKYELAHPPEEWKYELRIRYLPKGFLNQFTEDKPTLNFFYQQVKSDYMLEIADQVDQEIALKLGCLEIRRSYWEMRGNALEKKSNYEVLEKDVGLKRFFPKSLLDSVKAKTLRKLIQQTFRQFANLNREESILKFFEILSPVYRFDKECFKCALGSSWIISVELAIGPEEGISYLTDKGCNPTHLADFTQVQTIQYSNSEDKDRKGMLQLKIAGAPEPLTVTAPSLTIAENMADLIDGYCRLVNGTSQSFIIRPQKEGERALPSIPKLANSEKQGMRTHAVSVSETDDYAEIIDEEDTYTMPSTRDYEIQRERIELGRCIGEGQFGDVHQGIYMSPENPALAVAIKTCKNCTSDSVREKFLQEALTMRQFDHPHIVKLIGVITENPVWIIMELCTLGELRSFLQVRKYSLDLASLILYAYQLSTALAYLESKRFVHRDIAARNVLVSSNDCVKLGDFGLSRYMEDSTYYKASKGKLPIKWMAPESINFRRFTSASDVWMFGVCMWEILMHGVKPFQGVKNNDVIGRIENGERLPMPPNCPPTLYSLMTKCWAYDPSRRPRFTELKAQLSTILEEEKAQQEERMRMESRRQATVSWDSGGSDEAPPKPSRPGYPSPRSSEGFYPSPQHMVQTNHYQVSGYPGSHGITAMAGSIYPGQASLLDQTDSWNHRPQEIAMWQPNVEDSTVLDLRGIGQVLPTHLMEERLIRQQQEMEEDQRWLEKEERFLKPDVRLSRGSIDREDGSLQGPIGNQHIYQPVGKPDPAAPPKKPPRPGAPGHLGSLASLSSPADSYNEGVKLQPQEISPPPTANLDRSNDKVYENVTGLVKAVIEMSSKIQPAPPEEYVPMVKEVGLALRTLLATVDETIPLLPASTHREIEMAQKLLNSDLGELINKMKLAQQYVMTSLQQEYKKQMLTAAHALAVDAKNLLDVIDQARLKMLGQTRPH

[4] = test system: Fibrinogen (Alexa647-labelled); test: fibrinogen binders on compound microarrays, profiling panel, artefact control for SMM control-protein annotation, biochemical, small-molecule microarray, 635/667 nm fluorescence (AID 1131); details: fibrinogen-A647 binding fluorescence, higher = more signal;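 further: z-score merges 667 nm fluorescence with per-spot signal-to-noise over triplicate slides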
[5] = biological target: Follistatin (Homo sapiens) (UniProt P19883); test: follistatin binders on small-molecule microarrays, primary screen, biochemical, small-molecule microarray, 635/667 nm fluorescence (AID 1132); details: FST binding, 635 nm fluorescence, higher = more signal
Follistatin (Homo sapiens), sequence (P19883 whole entry, looked up): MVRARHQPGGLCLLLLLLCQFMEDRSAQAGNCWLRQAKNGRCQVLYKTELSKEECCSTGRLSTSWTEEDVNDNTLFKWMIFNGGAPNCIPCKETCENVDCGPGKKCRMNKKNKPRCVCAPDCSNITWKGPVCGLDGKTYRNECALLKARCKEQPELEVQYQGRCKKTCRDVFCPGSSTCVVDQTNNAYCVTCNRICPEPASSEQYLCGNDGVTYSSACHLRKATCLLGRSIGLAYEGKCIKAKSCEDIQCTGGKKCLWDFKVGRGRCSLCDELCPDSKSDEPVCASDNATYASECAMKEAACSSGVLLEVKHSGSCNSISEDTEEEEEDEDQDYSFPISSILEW

[6] = biological target: Fibroblast growth factor 2 (Homo sapiens) (UniProt P09038); test: FGF2 binders on small-molecule microarrays, primary screen, biochemical, small-molecule microarray, 635/667 nm fluorescence (AID 1133); details: small-molecule microarray binding, FGF2, fluorescence 635/667; higher = more signal
Fibroblast growth factor 2 (Homo sapiens), sequence (P09038 whole entry, looked up): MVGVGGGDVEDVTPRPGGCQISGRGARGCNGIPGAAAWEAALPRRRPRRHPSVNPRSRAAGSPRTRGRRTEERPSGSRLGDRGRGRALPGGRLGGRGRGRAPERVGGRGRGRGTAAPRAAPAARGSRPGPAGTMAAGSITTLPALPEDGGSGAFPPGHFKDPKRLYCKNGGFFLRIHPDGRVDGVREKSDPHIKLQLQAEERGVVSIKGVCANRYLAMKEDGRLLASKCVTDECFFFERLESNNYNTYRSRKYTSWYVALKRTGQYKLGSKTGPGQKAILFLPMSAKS

[7] = mitochondrial membrane potential change in A549 cells, profiling panel, cell-based, JC-1 fluorescence, basal, 24 h, 100 nL (AID 1138); details: higher = more signal;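 further: A549 lung adenocarcinoma cells under basal conditions with no added stimulus; test concentration not given here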
[8] = test system: Lefty1; test: Lefty1 binders on small-molecule microarrays, primary screen, biochemical, small-molecule microarray, 635/667 nm fluorescence (AID 1139); details: small-molecule microarray binding, fluorescence 635/667; higher = more signal
[9] = test system: wheat germ agglutinin (Triticum aestivum), Alexa647-labelled; test: wheat germ agglutinin binders on compound microarrays, profiling panel, artefact control for SMM control-protein annotation, biochemical, small-molecule microarray, 635/667 nm fluorescence (AID 1140); details: WGA-A647 binding, 635 nm fluorescence, higher = more signal;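 further: score merges 667 nm feature emission with signal to noise over triplicate slides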
[10] = biological target: Luciferin 4-monooxygenase (Photinus pyralis) (UniProt P08659); test: firefly luciferase enzyme inhibitors, primary screen, biochemical, luminescence, purified enzyme, 2006 set (AID 1141); details: SteadyGlo luminescence, 30 min, higher = more signal, called active from +8 up or from −8 down;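 further: cell-free assay with purified firefly luciferase at 100 ng per well in PBS; test concentration not given here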
Luciferin 4-monooxygenase (Photinus pyralis), sequence (P08659 whole entry, looked up): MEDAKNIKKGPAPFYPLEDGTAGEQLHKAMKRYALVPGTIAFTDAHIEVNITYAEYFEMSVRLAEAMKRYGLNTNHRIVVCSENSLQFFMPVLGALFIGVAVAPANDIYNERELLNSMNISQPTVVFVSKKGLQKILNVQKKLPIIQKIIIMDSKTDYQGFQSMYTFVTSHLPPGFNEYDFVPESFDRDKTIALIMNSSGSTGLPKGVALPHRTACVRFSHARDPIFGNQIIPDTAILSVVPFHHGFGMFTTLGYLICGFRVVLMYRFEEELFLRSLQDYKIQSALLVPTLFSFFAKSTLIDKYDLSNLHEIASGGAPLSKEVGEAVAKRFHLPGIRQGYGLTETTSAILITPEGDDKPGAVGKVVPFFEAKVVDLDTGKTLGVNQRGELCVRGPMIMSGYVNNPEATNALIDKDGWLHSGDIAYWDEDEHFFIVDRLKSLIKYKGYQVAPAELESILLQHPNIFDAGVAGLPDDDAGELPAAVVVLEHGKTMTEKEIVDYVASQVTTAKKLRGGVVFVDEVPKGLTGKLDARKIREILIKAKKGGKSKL

[11] = test system: Wnt5a (protein binding on small-molecule microarray); test: Wnt5a binders on small-molecule microarray, primary screen, biophysical, 635/667 nm fluorescence (AID 1142); details: 635 nm fluorescence, higher = more signal;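 further: fluorescence read at 667 nm with signal to noise per printed feature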
[12] = cell viability in Huh7 cells, primary screen, cytotoxicity control for HCV replication inhibitor project, CellTiter-Glo luminescence, basal, 48 h (AID 1143); details: Huh7 HCV replicon, higher = more signal, called active from +8 up or from −8 down;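 further: Huh7 hepatoma cells carrying a hepatitis C replication reporter with no stimulus; test concentration not given here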
[13] = P. aeruginosa biofilm formation inhibitors, primary screen, PAO1 strain, BacTiter-Glo luminescence, LB-PBS (AID 1144); details: 12 h, higher = more signal
[14] = CREB reporter modulators without forskolin, primary screen, cell-based, PC12, CRE-LacZ reporter, unstimulated (AID 1145); details: no forskolin, luminescence, 4.5 h, higher = more signal, called active from +8 up or from −8 down
[15] = CREB reporter modulators under forskolin, primary screen, cell-based, PC12, CRE-LacZ reporter, forskolin-stimulated (AID 1146); details: luminescence, 4.5 h, higher = more signal, called active from +8 up or from −8 down;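 further: PC12 cells with 6xCRE LacZ reporter stimulated by forskolin 10 µM; beta-galactosidase reporter signal reflecting CREB driven transcription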
[16] = biological target: Streptavidin (Streptomyces avidinii) (UniProt P22629); test: streptavidin binders on small-molecule microarray, primary screen, artefact control for SMM compound annotation, biophysical, 635/667 nm fluorescence (AID 1147); details: streptavidin binding, higher = more signal;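 further: signal reflects streptavidin binding to arrayed compounds as a control protein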
Streptavidin (Streptomyces avidinii), sequence (P22629 whole entry, looked up): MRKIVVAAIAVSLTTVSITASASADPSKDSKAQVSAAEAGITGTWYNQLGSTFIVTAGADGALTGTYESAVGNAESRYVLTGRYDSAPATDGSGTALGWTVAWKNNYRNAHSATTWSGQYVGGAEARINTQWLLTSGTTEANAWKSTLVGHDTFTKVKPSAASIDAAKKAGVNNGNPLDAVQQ

[17] = small-molecule binders of probe aInhba, primary screen, biochemical, small-molecule microarray, 635/667 nm fluorescence (AID 1148); details: higher = more signal;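 further: score merges 667nm spot fluorescence with signal-to-noise for antibody binding to printed compounds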
[18] = biological target: Torsin-1A (Homo sapiens) (UniProt O14656); test: torsin A binders from cell lysate, primary screen, small-molecule microarray, wild-type, 635/667 nm (AID 1149); details: COS7 hTOR1A-WT lysate, 635 nm fluorescence, higher = more signal
Torsin-1A (Homo sapiens), sequence (O14656 whole entry, looked up): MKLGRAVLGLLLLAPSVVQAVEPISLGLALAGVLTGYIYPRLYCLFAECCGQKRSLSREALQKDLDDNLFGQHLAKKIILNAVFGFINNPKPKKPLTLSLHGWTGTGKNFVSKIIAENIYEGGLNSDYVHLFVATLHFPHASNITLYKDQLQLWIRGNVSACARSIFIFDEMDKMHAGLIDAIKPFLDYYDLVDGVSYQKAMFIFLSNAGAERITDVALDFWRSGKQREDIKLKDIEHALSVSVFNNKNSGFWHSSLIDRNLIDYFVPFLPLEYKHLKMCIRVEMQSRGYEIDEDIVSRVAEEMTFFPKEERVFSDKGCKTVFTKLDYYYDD

[19] = biological target: Torsin-1A (Homo sapiens) (UniProt O14656); test: small-molecule binders of mutant TOR1A in lysate, primary screen, cell lysate, small-molecule microarray, COS7 lysate, 635/667 nm fluorescence (AID 1150); details: COS7 hTOR1A mutant lysate, 635 nm fluorescence, higher = more signal;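 further: score pools 667 nm emission and signal to noise measuring lysate protein binding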
[20] = test system: Sonic hedgehog protein (Shh); test: small-molecule binders of Shh protein, primary screen, biochemical, small-molecule microarray, 635/667 nm fluorescence (AID 1151); details: small-molecule microarray binding, 635 nm fluorescence; higher = more signal;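 further: Shh protein binding to compounds spotted on small-molecule microarray slides; score combines spot fluorescence intensity with signal-to-noise across triplicate slides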

Compound	composite z-score [1]	composite z-score [2]	composite z-score [3]	composite z-score [4]	composite z-score [5]	composite z-score [6]	z-score [7]	composite z-score [8]	composite z-score [9]	z-score [10]	composite z-score [11]	z-score [12]	z-score [13]	z-score [14]	z-score [15]	composite z-score [16]	composite z-score [17]	composite z-score [18]	composite z-score [19]	composite z-score [20]
CCOC(=O)C1=CC[C@@H](c2ccccc2C(F)(F)F)N(S(=O)(=O)c2ccc(C)cc2)[C@H]1c1ccc(C#N)cc1	0.915	1.15	-0.0446	0.647	0.507	0.437	-1.92	-0.0373	1.08	1.47 (inactive)	0.125	-1.96 (inactive)	-0.29 (inactive)	-0.676 (inactive)	0.465 (inactive)	1.11	0.367	0.502	0.512	0.494
CCCCC(=C=CC[C@@H](O)c1ccccc1OCCO)C[C@@H](O)COCc1ccccc1	0.0168	-0.399	0.577	0.479	0.271	0.668	0.995	0.0842	0.0771	-2.59 (inactive)	-0.027	-2.16 (inactive)	-0.631 (inactive)	17.1 (active)	-0.749 (inactive)	-0.385	0.257	-0.745	-0.592	0.697
C=CCOC(=O)[C@H]1[C@@H]2C(=O)O[C@@H](c3ccccc3)[C@@H](c3ccccc3)N2[C@@H](c2ccc(OCCOC(=O)[C@@H]3C[C@@H]4C(=O)N[C@@H](CCCCNC(C)=O)C(=O)N4[C@@H]3c3ccc(O)cc3)cc2)[C@]12C(=O)Nc1ccc(I)cc12	1.66	1.21	0.736	0.468	1.32	1.49	-1.38	0.752	0.0621	-0.875 (inactive)	0.804	-0.257 (inactive)	0.272 (inactive)	0.143 (inactive)	0.236 (inactive)	-0.139	0.225	1.25	1.15	2.21
COc1ccc(CCNC(=O)[C@@]2(Sc3ccc(C)cc3)CC(=O)N(C3Cc4ccccc4C3)[C@@H]2c2ccc(CO)cc2)cc1	1.27	1.21	1.54	0.434	1.65	2.16	0.927	1.44	0.437	0.529 (inactive)	1.56	-5.12 (inactive)	-0.926 (inactive)	-0.698 (inactive)	-0.0678 (inactive)	1.03	0.507	0.285	0.811	2.07
O=C(CS)NCCCCCNC(=O)[C@@H]1C[C@@H]2C(=O)N3CCC[C@H]3C(=O)N2[C@@H]1c1cccc(OCCO)c1	2.66	1.21	0.515	-0.561	1.28	1.24	0.777	-0.283	-0.161	-1.38 (inactive)	0.336	-0.0341 (inactive)	-0.448 (inactive)	0.143 (inactive)	-0.16 (inactive)	0.281	-0.46	1.44	0.656	0.792
